hgDAF12 agonist: hgDAF-12 agonism, primary luciferase screen | HEK293 GAL4-hgDAF12 UAS-luciferase reporter, agonist luminescence; normalized to butyrate control | 1.8% of 370,000 active | activation, % at 6.8 µM | AID 687014;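 active = activation above a cutoff set at the mean of all screened compounds plus 3 SD, cut at about 10% in these data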;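 note: 0% = DMSO wells and 100% = sodium butyrate wells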
hcDAF12 agonist: H. contortus DAF-12 activation, primary screen; HEK293 hcDAF-12 lit1-tk-luc reporter, luminescence; 0% DMSO, 100% Δ7-dafachronic acid; activation, % at 6.8 µM; 1.4% of 370,000 active;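 active = activation above the mean of all tested compounds plus 3 SD, cut at about 5.5% in these data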;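 note: 100% = response to 3 µM Δ7-dafachronic acid high control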
DAX1 inh-1: inhibitors of human orphan nuclear receptor DAX1 (NR0B1) | 0.99% of 340,000 active | inhibition, % at 6.75 µM | HEK293 Gal4-DAX1 luciferase reporter, luminescence | AID 504766;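 active = inhibition above the mean over all tested compounds plus 3 SD, cut at about 4.2% in these data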;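 note: 0% = DAX1-transfected cells with DMSO and 100% = empty-vector control cells with DMSO; inhibition shows as a rise in luminescence from relieved DAX1 repression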
DAX1 inh-2: inhibitors of DAX1 repression of SF-1 activated StAR promoter | 1.1% of 370,000 active | HEK293T StAR-luciferase reporter, SF-1/DAX-1 repression relief | inhibition, % at 6.8 µM;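 active = inhibition above the mean over all tested compounds plus 3 SD, cut at about 3.6% in these data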;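 note: 0% = DAX-1 cells with DMSO and 100% = cells lacking DAX-1 with DMSO; higher inhibition means more luminescence from relief of DAX-1 repression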
NR1D1 modulator: Rev-erb alpha (human) modulation; 0.79% of 370,000 active; activity, % at 10 µM; AID 1259318; P20393; Rev-erbα–FITC-DNA binding, fluorescence polarization, 90 min;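 active = activity above about 14%, limit read from the data; passing the limit was not always enough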;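 note: 0% = DMSO wells with 35 nM protein and 100% = DMSO wells with 750 nM protein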
Target sequence (P20393 whole entry, looked up): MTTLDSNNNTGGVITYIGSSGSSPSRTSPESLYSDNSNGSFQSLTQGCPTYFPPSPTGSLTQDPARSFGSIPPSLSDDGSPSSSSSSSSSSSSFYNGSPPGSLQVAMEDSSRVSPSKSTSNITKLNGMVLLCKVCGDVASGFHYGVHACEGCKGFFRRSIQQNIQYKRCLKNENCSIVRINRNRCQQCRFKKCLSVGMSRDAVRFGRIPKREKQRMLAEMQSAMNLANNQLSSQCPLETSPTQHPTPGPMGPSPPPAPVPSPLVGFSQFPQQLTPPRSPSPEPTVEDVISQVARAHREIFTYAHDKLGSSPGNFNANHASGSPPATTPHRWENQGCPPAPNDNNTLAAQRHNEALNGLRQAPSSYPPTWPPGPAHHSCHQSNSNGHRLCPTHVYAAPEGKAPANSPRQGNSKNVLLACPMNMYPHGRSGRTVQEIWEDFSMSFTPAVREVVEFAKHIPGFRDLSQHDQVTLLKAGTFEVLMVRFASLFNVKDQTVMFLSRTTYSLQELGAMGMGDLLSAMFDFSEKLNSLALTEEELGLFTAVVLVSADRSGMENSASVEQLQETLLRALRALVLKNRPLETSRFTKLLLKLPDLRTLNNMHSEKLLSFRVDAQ
ssDAF-12 act: activates DAF-12 receptor from parasite S. stercoralis | HEK293 ssDAF-12/GRIP1 lit1-tk-luc reporter, luminescence; % of 3 µM dafachronic acid response | activation, % at 6.8 µM | 1% of 370,000 active | AID 652126;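 active = activation above the mean over all tested compounds plus 3 SD, cut at about 0.9% in these data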;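 note: 0% = DMSO-only wells and 100% = 3 µM delta7-dafachronic acid wells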
Rev-erbA confirm: confirmation of modulators of human Rev-erb alpha DNA binding; shares compounds with NR1D1 modulator; Rev-erb alpha FITC-DNA binding, fluorescence polarization, 90 min; activation, % at 25 µM; 61% of 3,000 active; AID 1259319;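 active = activation at or above a set limit, or at least 3 SD above the negative control mean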;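 note: 0% = 35 nM protein with DMSO and 100% = 750 nM protein high control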
RORg counter: counter-screen for Rev-erb alpha modulators: RORgamma DNA binding; shares compounds with NR1D1 modulator; purified RORgamma protein-FITC-DNA binding, fluorescence polarization; IC50, µM; 8% of 910 active;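 active = Compounds whose fitted half-maximal concentration for disrupting protein-DNA binding is below 10 micromolar; the record names Rev-erb in its text, so the target is in doubt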
Starred values were filed as active, the others as inactive; i = inactive; / = not tested or not shown. Most compounds without a hit are left out; they make up all but 4.8% or so of the library.

SMILES | hgDAF12 agonist | hcDAF12 agonist | DAX1 inh-1 | DAX1 inh-2 | NR1D1 modulator | ssDAF-12 act | Rev-erbA confirm | others
Cc1ccc(C)c(NC(=O)CN2C(=O)CCSc3ccccc32)c1 | -4 | -4 | / | 0 | -2 | -1 | /
CCC(C)[C@H](NC(=O)N1CC(=O)Nc2ccccc21)C(=O)N[C@@H](C(=O)O)c1ccccc1 (stereo partly drawn) | 1 | 0 | 0 | 0 | -3 | -1 | /
COC(=O)C1=C(C)N(CC(C)C)C(=S)NC1c1ccc(Cl)cc1 (stereo not drawn) | -1 | 1 | / | -1 | 3 | -1 | /
CN1Cc2nnn(CC3CCCCC3)c2-c2ccccc2S1(=O)=O | -3 | -3 | / | 0 | -5 | -1 | /
CC(C)c1ccc(-c2c(C#N)c(N)nc(SCC(=O)N3CCCCCC3)c2C#N)cc1 | 1 | -1 | / | 0 | 52* | -1 | 9
COc1ccccc1-c1nc(SCC(=O)Nc2cc(C)on2)c2c(=O)n(C)c(=O)n(C)c2n1 | -1 | 0 | 0 | -1 | 72* | -1 | 60* | RORg counter=i
CC(=O)c1cc2c(cc1N/C(=N/S(=O)(=O)c1ccccc1)c1ccc(Cl)cc1)OCO2 | 1 | 4 | 0 | 0 | 90* | 1.6* | 48* | RORg counter=>40
COc1cc2cc(C(=O)N3CCc4ccccc4C3)[nH]c2cc1OC | -1 | -1 | -1 | 0 | 28* | -1 | 11
N#Cc1cc2cc3c(cc2nc1SCC(=O)N1CCOCC1)OCO3 | 7 | 4 | 6.6* | 1 | 37* | -1 | 12
COc1ccc(Cl)cc1C(=O)Nc1ccc(NC(C)=O)cc1 | 0 | 0 | 1 | 1 | 2 | -1 | /
Clc1ccc(-n2c(SCc3cccc4ccccc34)nnc2-c2ccco2)cc1 | 0 | -4 | / | -1 | 0 | -2 | /
COC(=O)C1=C(C)N(Cc2ccc(C(F)(F)F)cc2)C(=NCc2ccc3c(c2)OCO3)NC1c1ccccc1C(F)(F)F (stereo not drawn) | 0 | -1 | / | 0 | -1 | -1 | /
COC(=O)[C@]12C[C@H](CC(=O)N3CCCCC3)C(=O)N(CCC3=CCCCC3)C1=C[C@H](COCc1ccccc1)O[C@@H]2C | 0 | -3 | / | 0 | 3 | -1 | /
COc1cc(C(C)=O)ccc1OCC(=O)NC(=O)Nc1ccc(C)cc1C | -2 | 0 | 0 | 2 | 28* | -1 | -6
COc1ccc2noc3c2c1C(=O)c1ccccc1-3 | -1 | 0 | 0 | 0 | 21* | -2 | 1
COc1ccc(NC(=O)CSc2nnc(-c3cccs3)n2N)c(OC)c1 | -3 | -1 | 1 | -2 | 13* | -1 | 1
Cc1c(C(=O)N2CCN(Cc3cccs3)CC2)oc2ccccc12 | -1 | -1 | 0 | 0 | -3 | -2 | /
CN(C)c1ccc(-c2nc3ncc(Cl)cc3[nH]2)cc1 | 0 | -2 | / | 0 | -5 | -1 | /
COc1ccc(-n2cc(C(=O)c3ccc4ccccc4c3O)cn2)cc1 | 1 | 2 | 0 | 0 | 0 | 0 | /
CCc1ccccc1NC(=O)CSc1nc2c(c(-c3ccco3)c1C#N)CCCC2 | 0 | -2 | -1 | 0 | 29* | -1 | 20*
Cc1ccc(S(=O)(=O)N2CCCCC2)cc1NC(=O)c1ccc2ccccc2n1 | -1 | -1 | 0 | 0 | -3 | -1 | /
C=CCN1C(=O)c2cccc3c(N4CCCCC4)ccc(c23)C1=O | 2 | 2 | 1 | 0 | 19* | -1 | 24*
COc1ccc2[nH]c3c(c2c1)CCN[C@]31C(=O)N(Cc2cn(Cc3ccccc3)nn2)c2ccccc21 | 3 | -1 | / | 0 | -14 | 0 | /
CC(C)c1cc(C(=O)OCC(=O)NC(=O)NCc2ccco2)c(O)c(C(C)C)c1 | 3 | -1 | 2 | 0 | 16* | -2 | 6
CC(=O)N1c2cc(S(=O)(=O)N3CCN(c4ccccc4F)CC3)c(Br)cc2CC1C (stereo not drawn) | -3 | -2 | / | -2 | 1 | -1 | /
SMILES | hgDAF12 agonist | hcDAF12 agonist | DAX1 inh-1 | DAX1 inh-2 | NR1D1 modulator | ssDAF-12 act | Rev-erbA confirm | others
O=S1(=O)c2ccc(N3CCSCC3)cc2Oc2ccccc2CN1Cc1cn(Cc2ccc(F)cc2)nn1 | -3 | -1 | / | -1 | 20* | -1 | 19*
Nc1nc(-c2cccs2)c(-c2cccs2)s1 | 0 | -2 | -1 | 0 | 282* | 0 | 244* | RORg counter=i
CS(=O)(=O)c1ccc2nc(NC(=O)c3cc(-c4ccccc4)nn3-c3ccccc3)sc2c1 | -1 | 0 | 1 | 0 | 42* | -2 | 19*
CCN(CC)C(=O)c1c(NC(=O)c2ccccc2)sc(C)c1C | 0 | 0 | -1 | 0 | -5 | -1 | /
COc1ccc(/C=N/NC(=O)Nc2cccc3nsnc23)c(OC)c1 | 0 | -1 | 1 | 0 | 68* | -1 | 24*
COc1ccccc1C(=O)Nc1nc(-c2ccc(S(=O)(=O)N3CCOCC3)cc2)cs1 | -14 | -7 | -5 | -4 | 43* | -3 | 29*
Cc1sc2ncnc(SCC(=O)NC(=O)c3cccn3C)c2c1C | 3 | 1 | 1 | -2 | 39* | -1 | 25*
Clc1ccc(-c2cn(-c3nc4ccccc4s3)nn2)cc1 | 2 | 5.7* | / | 1 | 19* | 0 | 7
CCOc1ccc(CCNC(=O)c2ccc3[nH]ccc3c2)cc1OCC | -6 | -5 | / | / | -7 | -2 | /
COC(=O)C[C@H]1C=C[C@@H](NC(=O)C2CC2)[C@@H](CO)O1 | 1 | -1 | / | 0 | 4 | 0 | /
COc1ccc(Cn2cc(CN3[C@@H](CC(C)C)COc4cccc(F)c4S3(=O)=O)nn2)cc1 | 0 | -1 | / | -1 | 1 | -2 | /
CC(C)CNC(=O)OCc1cn(Cc2ccccc2F)nn1 | 1 | 2 | / | 2 | 4 | 0 | /
COC[C@@H](OC(C)=O)[C@H]1OCc2ccccc2[C@@H]1/C=C/c1ccccc1 | 1 | 0 | / | 0 | -2 | 0 | /
CC(C)c1[nH]nc2c1C(c1ccc3c(c1)OCO3)NC2=O (stereo not drawn) | -3 | -2 | / | -1 | 22* | -1 | -5
Cc1cccc(-c2nnc3sc(-c4ccccc4)nn23)c1 | -1 | -2 | 1 | -1 | 82* | -2 | 135*
COC(=O)c1cc2cc(Cl)ccc2nc1SC | 0 | 1 | 2 | 1 | 98* | -1 | 53* | RORg counter=i
